# Article PMC4336329 (PLoS ONE, 2015)
# Screen size: about 310,000 compounds; about 2,200 (0.71%) showed an effect of 50% or more. Effects have a minus sign here. The entries come from a sample that favours strong results as a whole.
# Molecular target: human ether-à-go-go-related gene (hERG) potassium channel (human, UniProt Q12809)
# Experiment: primary screen, population patch clamp on CHO cells stably expressing hERG; higher = less effect of the substance
# human ether-à-go-go-related gene (hERG) potassium channel, sequence (Q12809 whole entry, looked up): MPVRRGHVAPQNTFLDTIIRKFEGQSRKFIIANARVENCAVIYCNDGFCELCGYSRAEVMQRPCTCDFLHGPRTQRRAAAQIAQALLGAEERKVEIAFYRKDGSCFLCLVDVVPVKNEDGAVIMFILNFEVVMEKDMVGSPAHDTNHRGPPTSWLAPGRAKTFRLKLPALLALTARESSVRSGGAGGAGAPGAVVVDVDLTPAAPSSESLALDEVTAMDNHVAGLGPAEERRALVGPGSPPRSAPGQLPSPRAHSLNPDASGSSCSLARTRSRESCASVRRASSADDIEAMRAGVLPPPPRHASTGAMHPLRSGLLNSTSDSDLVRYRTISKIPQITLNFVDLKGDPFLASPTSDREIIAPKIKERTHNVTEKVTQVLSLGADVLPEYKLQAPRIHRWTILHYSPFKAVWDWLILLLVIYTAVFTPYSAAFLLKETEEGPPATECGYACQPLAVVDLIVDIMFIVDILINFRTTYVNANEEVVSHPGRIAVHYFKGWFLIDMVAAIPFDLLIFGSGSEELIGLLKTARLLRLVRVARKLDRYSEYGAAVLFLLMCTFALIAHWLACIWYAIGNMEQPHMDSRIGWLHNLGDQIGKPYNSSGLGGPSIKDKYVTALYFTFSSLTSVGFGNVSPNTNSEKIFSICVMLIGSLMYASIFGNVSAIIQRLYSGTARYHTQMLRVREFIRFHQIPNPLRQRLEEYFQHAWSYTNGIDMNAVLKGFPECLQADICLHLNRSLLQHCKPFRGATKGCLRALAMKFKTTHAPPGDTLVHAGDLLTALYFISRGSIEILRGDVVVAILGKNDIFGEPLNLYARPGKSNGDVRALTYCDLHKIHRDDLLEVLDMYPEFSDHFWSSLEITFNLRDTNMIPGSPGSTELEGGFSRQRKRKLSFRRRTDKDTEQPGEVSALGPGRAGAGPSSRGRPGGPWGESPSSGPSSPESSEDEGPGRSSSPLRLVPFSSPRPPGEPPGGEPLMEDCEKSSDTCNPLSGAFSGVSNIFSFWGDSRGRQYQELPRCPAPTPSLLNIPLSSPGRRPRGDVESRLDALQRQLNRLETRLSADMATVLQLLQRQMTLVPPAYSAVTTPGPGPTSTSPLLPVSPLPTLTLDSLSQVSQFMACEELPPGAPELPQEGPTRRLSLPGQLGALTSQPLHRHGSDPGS
row,Compound,"hERG current change (%, negative = inhibition) at 1uM"
1,CC(=O)N1CCOc2ccc(S(=O)(=O)Nc3ccc(C)cn3)cc21,4.68%
2,N#Cc1ccc(OCC(=O)N2CCN(S(=O)(=O)c3cccs3)CC2)cc1,-54.7%
3,O=C(COc1ccc(Cl)cc1)N1CCN(Cc2ccccc2)CC1,3.32%
4,CN1CCN(c2ccc(NC(=O)c3ccc([N+](=O)[O-])o3)cc2Cl)CC1,-13.7%
5,O=C(Nc1cc(C(=O)N2CCCC2)ccc1N1CCCC1)c1ccccc1,-83.5%
6,COc1ccc(C[C@H]2CN3C(=NC[C@H]3Cc3ccccc3)N2CCNC(=O)c2ccc(C)c(Br)c2)cc1,-24.7%
7,COc1ccc(N2CCN(C(=O)c3ccc(C)cc3)CC2)c([N+](=O)[O-])c1,-29.7%
8,CSc1ccc(/C=C(/NC(=O)c2ccccc2)C(=O)NCCN2CCOCC2)cc1,-10.3%
9,O=c1c2[nH]c3ccc(Cl)cc3c2ncn1CCN1CCCCC1,-43.9%
10,O=C(Nc1nc(-c2nc3ccccc3s2)cs1)C1COc2ccccc2O1 (centres unmarked),13.3%
11,O=C(COc1ccc(-n2cnnn2)cc1)N1CCN(c2ccc(F)cc2)CC1,-60.3%
12,COc1ccc(N2CCN(C(=O)CCCSc3nc4ccccc4[nH]3)CC2)cc1,-29.6%
13,COCCNC(=O)c1c[nH]n2c(=O)cc(C3CCN(C(=O)OC(C)(C)C)CC3)nc12,9.37%
14,COC(=O)C1=C(C)N(CCCCCC(=O)O)C(=O)NC1c1ccccc1 (centres unmarked),2.67%
15,O=C(N/C(=C\c1ccco1)C(=O)N1CCOCC1)c1ccc([N+](=O)[O-])cc1,-55.9%
16,Cc1cc2nnn(-c3nnc(-c4ccccc4)c4ccccc34)c2cc1C,5.53%
17,COc1ccc(C(=O)NC2CC2)cc1OC1CCN(Cc2cc(C)c(C)cc2C)CC1,-74.1%
18,CC(C)Cc1ccc(CN2CCCC(NC(=O)c3ccnn3C)C2)cc1 (centres unmarked),-50.4%
19,CCN(CC(=O)NCc1ccc(Cl)cc1)C(=O)Cc1ccc(OC)cc1,-66.9%

row,Compound,"hERG current change (%, negative = inhibition) at 1uM"
1,O=C(Cn1c(=O)oc2ccccc21)Nc1ccc(Br)cc1,12.5%
2,COC(=O)c1c(NC(=O)CN2CCN(Cc3ccc4c(c3)OCO4)CC2)sc(C)c1C.O=C(O)C(=O)O,5.45%
3,Cl.OC(c1ccccc1)(c1ccccc1)C1CN2CCC1CC2 (centres unmarked),-1.7%
4,Cl.O=C(CCCN1CCC(O)(c2cccc(C(F)(F)F)c2)CC1)c1ccc(F)cc1,-80.9%
5,CC(C)(C)NC(=O)Cn1c(SCC(=O)Nc2nccs2)nc2ccccc21,10.4%
6,COc1ccc(CC(=O)NNS(=O)(=O)c2ccc([N+](=O)[O-])cc2)cc1OC,16%
7,C=CC[N+]1(CC=C)CCOCC1.[Br-],34.2%
8,CCCCCn1c(=N)n(CC(O)COc2ccccc2OC)c2ccccc21 (centres unmarked),-82.8%
9,CCCc1[nH]n(-c2ccc([N+](=O)[O-])cc2)c(=O)c1C=NCCN1CCNCC1,-9.24%
10,COCCCn1c(=N)c(C(=O)NCC2CCCO2)cc2c(=O)n3ccccc3nc21 (centres unmarked),-44.3%
11,O=C(NCc1ccc2c(c1)OCO2)c1cnc2ccccn2c1=O,5.17%
12,Cn1c(=O)[nH]c(=O)c2c1nc(SCCN1CCOCC1)n2Cc1ccccc1,-12%
13,CCCCCC(O)(CCN1CCCCC1)c1ccccc1.Cl (centres unmarked),-84.7%
14,Cl.O=C(c1cccc(S(=O)(=O)N2CCCCC2)c1)N1CCN(Cc2ccccc2)CC1,6.64%
15,O=C1CC2(CCN(C(=O)c3ccccc3Cl)CC2)Oc2ccccc21,-27.6%
16,CN1/C(=C\C=C(C#N)C#N)C(C)(C)c2ccccc21,2.94%
17,Cc1oc(-c2ccccc2F)nc1CN1CCC(C(=O)NC2CC2)CC1,0.032%
18,O=C(COc1ccc(Br)cc1Cl)NC1CCN(Cc2ccccc2)CC1,-16.4%
19,Cc1c(C(=O)c2ccccc2)c(=O)n(C)c(=O)n1C,9.65%

row,Compound,"hERG current change (%, negative = inhibition) at 1uM"
1,O=C(NC1CC1)c1ccc(S(=O)(=O)NC2CCCCCC2)cc1,2.1%
2,Cn1nnnc1SCC(=O)NC(C)(C)C,7.36%
3,COc1ccccc1NC(=S)NC(NC(=O)c1ccco1)C(Cl)(Cl)Cl (centres unmarked),4.44%
4,CCOCc1c(C(=O)NC2CCCCCC2)oc2ccccc12,-1.11%
5,CCOc1ccc(-c2nc(CN3CCCCC3CCn3cccn3)c(C)o2)cc1 (centres unmarked),-24.9%
6,CCN(Cc1nc2ccccc2c(=O)[nH]1)Cc1cc(=O)oc2cc(OC)ccc12,-25.6%
7,Cc1ccc(N2CCN(CCCCN3C(=O)C4CCCN4C3=O)CC2)cc1.Cl (centres unmarked),-3.91%
8,Cl.O=C(NCCN1CCCC1)c1ccc(Cl)cc1Cl,16.6%
9,Cc1nc2cc(NC(=O)NCc3ccccc3)ccc2o1,16.2%
10,O=c1cc(CO)oc(CN2CCCC2)c1O,-2.54%
11,COc1ccc(NC(=O)C/C(C)=N/NC(=O)C(=O)NC2CCCCC2)c(OC)c1,-3.65%
12,CCn1c(CNC(=O)c2ccc(OC)c(OC)c2)nnc1SCC(=O)Nc1ccc(OC)cc1,6.99%
13,CCCNC(=O)COc1coc(CN2CCN(Cc3ccccc3)CC2)cc1=O,15.2%
14,CCC(C)C(=O)N[C@@H](c1ccccc1)[C@@H](O)C(=O)O[C@H]1C[C@@]2(O)[C@@H](OC(=O)c3ccccc3)C3[C@](C)(C(=O)[C@H](OC(C)=O)C(=C1C)C2(C)C)[C@@H](O)C[C@H]1OC[C@@]31OC(C)=O (some centres unmarked),7.34%
15,Cl.c1ccc2c(NCC3CCCO3)nc(N3CCCCC3)nc2c1 (centres unmarked),-49.3%
16,COc1ccc(NC(=O)CN2CCN(CC(=O)Nc3ccc(F)cc3)CC2)cc1Cl,-88.6%
17,CCc1ccc(OCC(=O)O/N=C(\N)c2cccnc2)cc1,0.0916%
18,CN(C)C1=NC[C@H](Cc2ccccc2)N1CCCC1CCCCC1,-29.5%
